From PubChem BioAssay AID425 (Sanford-Burnham Center for Chemical Genomics, 2006)
Several values for one entry are separate records, joined by “and”; a condition that tells them apart may be missing. Identical values can stand only once. In all, about 110,000 compounds went through this assay and about 190 (0.17%) were called active. Cut-off read from the data, not from the text of the source: active = inhibition above about 50%; inactive = the rest. This excerpt belongs to a sample that is enriched for actives. Measured potencies and affinities stand elsewhere. More than one record can exist for a structure, and the calls need not agree.

molecular target: Dual specificity protein phosphatase 6 (Rattus norvegicus) (UniProt Q64346); assay: MKP-3 phosphatase inhibitors, primary screen, biochemical, rat enzyme, in vitro (AID 425); settings: recombinant MKP-3 phosphatase activity, fluorescence; at 20 µM; stronger effect = higher value;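 note: plate controls were vehicle for no effect and reference inhibitor for full effect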
Sequence (Q64346 whole entry, looked up): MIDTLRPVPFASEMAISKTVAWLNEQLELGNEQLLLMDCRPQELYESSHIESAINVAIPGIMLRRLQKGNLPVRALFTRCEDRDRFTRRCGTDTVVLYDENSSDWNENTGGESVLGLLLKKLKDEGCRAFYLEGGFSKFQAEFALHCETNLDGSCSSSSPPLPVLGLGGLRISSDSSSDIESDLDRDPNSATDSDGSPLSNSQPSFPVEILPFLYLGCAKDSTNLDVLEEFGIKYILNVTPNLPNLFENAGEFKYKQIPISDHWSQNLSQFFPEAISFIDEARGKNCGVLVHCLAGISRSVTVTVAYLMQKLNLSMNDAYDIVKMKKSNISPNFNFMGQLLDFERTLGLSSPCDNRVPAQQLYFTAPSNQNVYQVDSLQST

Compound | inhibition
CCSc1nnc(Cn2c(=O)sc3ccccc32)n1C | 0.4% (inactive)
Oc1ccccc1/C=N/Nc1cc(N2CCCC2)nc(N2CCCC2)n1 | 119% (active)
O=C(Cn1c(O)c(N=NC(=O)C(=O)Nc2ccc([N+](=O)[O-])cc2)c2ccccc21)Nc1ccccc1 | -0.4% (inactive)
CC(=O)Nc1ccc(S(=O)(=O)NC(CC(=O)O)c2ccc(OC(C)C)cc2)cc1 (stereo not drawn) | 7.9% (inactive)
O=C1c2ccccc2-c2onc3ccc(N4CCCCC4)c1c23 | 10.8% (inactive)
COc1ccc(S(=O)(=O)Nc2cc(C)c(O)c(S(=O)(=O)c3ccccc3)c2)cc1 | -2.6% (inactive)
CCOC(=O)c1c2c(n(C)c1CO)C(=O)C(=O)c1ccc(Br)cc1-2 | 120% (active)
CSCCNS(=O)(=O)c1ccc(NC(C)=O)cc1 | 1.1% (inactive)
COc1ccc(N=Cc2ccc(O)c(OC)c2)cc1 | -0.9% (inactive)
CCOc1ccc(Nc2ccc3noc4c3c2C(=O)c2ccccc2-4)cc1 | 3.7% (inactive)
Cc1cc(N2CCCC(C(=O)Nc3ccc4c(c3)CCC4)C2)n2ncnc2n1 (stereo not drawn) | -8.9% (inactive)
CN(Cc1ccccc1)S(=O)(=O)c1ccc2[nH]c(=O)oc2c1 | -2.6% (inactive)
CC1(C(=O)O)CCC(C(=O)N2CCOCC2)C1(C)C (stereo not drawn) | -3.7% (inactive)
CN(C)c1ccc(/C=C/C=C/c2cc[n+](CCCS(=O)(=O)[O-])cc2)cc1 | 5% (inactive)
CCCc1nc(SCC(=O)c2ccc(OC)cc2)c2c(=O)n(C)c(=O)n(C)c2n1 | -2.4% (inactive)
Cc1cc(I)c2c(c1)C1C=CCC1C(C(=O)O)N2 (stereo not drawn) | 103% (active)
COc1ccc(/C=C2/SC(=O)N(CC(=O)Nc3ccc(C)c(C)c3)C2=O)cc1OC | 3.6% (inactive)
O=C(c1ccc(N2CCN(C(=O)c3ccccc3Br)CC2)cc1)c1cccc(F)c1 | 52.2% (active)
COc1ccc(/C=N/Nc2nnc(-c3ccccc3)c(-c3ccccc3)n2)cc1 | 0.6% (inactive)
COc1ccccc1CNC(=O)C(NC(=O)C1CCCCC1)C(C)C (stereo not drawn) | -3.5% (inactive)
O=C1c2ccccc2C(=O)N1/N=C/c1ccc(Cl)c([N+](=O)[O-])c1 | -2.1% (inactive)
CCOc1ccc2nc(Nc3nc(C)c(C)c(=O)[nH]3)nc(C)c2c1 | 1.2% (inactive)
Cc1ccc2c(c1)c1nc3ccccc3nc1n2CCN1CCOCC1 | 1.9% (inactive)
Cc1cc2n(n1)SC(Nc1ccccc1)N2 (stereo not drawn) | 61.5% (active)
CCOc1ccc2noc3c2c1C(=O)c1ccccc1-3 | 45.7% (inactive) and 44.7% (inactive)
Cc1nc(=O)c(-c2ccccc2)c(C)n1-c1ccc(C(=O)O)c(O)c1 | 3.2% (inactive)

Compound | inhibition
COc1ccc(/C=C2\SC(=O)N(CC(=O)Nc3ccc(C)cc3C)C2=O)cc1 | -0.5% (inactive)
CN(C)CCCNC(=O)c1ccc2sc3cc(=O)c(N)cc-3nc2c1 | 84.1% (active)
Cc1ccc(C2SCC(=O)N2CCCN(C)C)cc1 (stereo not drawn) | -0.2% (inactive)
O=C(O)C1Nc2c(Cl)cc(Cl)cc2C2C=CCC12 (stereo not drawn) | 98.5% (active)
C=CCN1C(=O)/C(=C\c2cc3c(cc2[N+](=O)[O-])OCO3)SC1=S | 124% (active)
Cc1cccc(C(C)C)c1NC(=O)c1cccnc1 | -7.7% (inactive)
CN(C)c1ccc(C(C2=C(O)CC(C)(C)CC2=O)C2=C(O)CC(C)(C)CC2=O)cc1 | 3.2% (inactive)
Cn1c(/N=C/c2c(O)ccc3ccccc23)nc2ccccc21 | -12.4% (inactive)
O=C1C(Cl)=CC(=NS(=O)(=O)c2ccc(Cl)cc2)c2ccccc21 | 95.7% (active)
CC1CC(=O)c2cnc(NCC3CCCO3)nc2C1 (stereo not drawn) | -7.6% (inactive)
Cc1ccc(/C(O)=C2\C(=O)C(=O)N(CCCC(=O)O)C2c2ccccc2)cc1 (stereo not drawn) | 2.5% (inactive)
O=C(COc1ccc(Cl)cc1)Nc1nc(-c2ccc(Cl)cc2)cs1 | 2.6% (inactive)
Cc1cc(=O)n2[nH]c(C)c(-c3ccccc3)c2n1 | 72.9% (active) and -3.2% (inactive)
Cc1ccccc1NC(=O)CCCN1C(=O)/C(=C/c2cccc3c2OCO3)SC1=S | 4.3% (inactive)
O=C(c1oc2ccccc2c1N1CCCCC1)N1CCCCC1 | 2.6% (inactive)
CC1=CC(=O)C=C/C1=N\OS(=O)(=O)c1ccccc1 | 8.7% (inactive)
Cc1ccc(C(=O)Nc2ccccc2C(=O)N2CC(C)OC(C)C2)cc1 (stereo not drawn) | 1.8% (inactive)
Cc1ccc(S(=O)(=O)/N=C2/C=C(Sc3nnnn3-c3ccccc3)C(=O)c3ccccc32)cc1 | 27.3% (inactive)
O=C1CN(S(=O)(=O)CCOc2ccccc2)CC(=O)N1CCOc1ccccc1 | 3.6% (inactive)
CCOC(=O)Cc1csc(NC(=O)CN(C)S(=O)(=O)c2cccc3cccnc23)n1 | -9.4% (inactive)
CC(=O)c1ccc(NC2=C(Cl)C(=O)c3ccccc3C2=O)cc1 | -8.2% (inactive)
CCOC(=O)N1CCC(N2C(=O)c3ccccc3C2=O)CC1 | 1.8% (inactive)
Cc1ccc(-c2nc(NC(=O)CSc3nnc4scc(-c5ccccc5)n34)ns2)cc1 | 12.3% (inactive)
O=C(O)C1Nc2ccc3ccccc3c2C2C=CCC12 (stereo not drawn) | 91.5% (active)
COC(=O)c1cc(C(=O)NC2CCCCCC2)cc([N+](=O)[O-])c1 | -3.5% (inactive)
Cc1cc(C)n(Cc2ccc(C(=O)O)o2)n1 | -6.7% (inactive)

Compound | inhibition
Cc1ccc(S(=O)(=O)NC(C)(C)CN2CCN(CC(C)(C)NS(=O)(=O)c3ccc(C)cc3)CC2)cc1 | -0.5% (inactive)
O=C1c2cccnc2-c2ncccc21 | 6.6% (inactive)
O=C(CSC(=S)N1CCOCC1)c1ccc([N+](=O)[O-])cc1 | 2.2% (inactive)
COC(=O)c1c(-c2ccccc2)csc1NC(=O)CCCC(=O)O | 3.6% (inactive)
Cc1cc(NC(=O)c2nn3c(c2Cl)NC(c2ccc(Br)cc2)CC3C(F)(F)F)no1 (stereo not drawn) | -0.7% (inactive)
c1ccc(-c2nc(C3COc4ccccc4O3)cs2)cc1 (stereo not drawn) | -4.2% (inactive)
CC1(C)OC(=O)C(=Cc2ccc(-c3ccc(Cl)cc3Cl)o2)C(=O)O1 | 7.8% (inactive)
O=C1NC(=S)S/C1=C\c1ccc(-c2ccc(Cl)c(C(=O)O)c2)o1 | 10.9% (inactive)
CC(=O)NN1C(=O)/C(=C/c2cc3c(cc2[N+](=O)[O-])OCO3)SC1=S | 119% (active)
CSc1nsc(SC)c1NC(=O)OCc1ccccc1 | -3.9% (inactive) and 1.7% (inactive)
O=C(CNc1cccc2ccccc12)N/N=C/c1cn(Cc2ccccc2)c2ccccc12 | 4.7% (inactive)
O=S(=O)(NCc1ccc(F)cc1)c1ccc2ccccc2c1 | 0% (inactive)
CCOc1ccccc1C=Nc1ccc(C(N)=O)cc1 | -2.2% (inactive)
CCC(=O)N1CCc2cc(Br)cc(S(=O)(=O)N3CCN(C(=O)c4ccco4)CC3)c21 | 4.6% (inactive)
COc1ccc(/C=C2/C(=N)N3N=C(C(C)C)SC3=NC2=O)cc1OC | 0% (inactive)
O=C1c2ccccc2-c2onc3ccc(NCc4ccco4)c1c23 | -14.4% (inactive)
O=C(Nc1ccc(-c2cn3ccsc3n2)cc1)C1COc2ccccc2O1 (stereo not drawn) | 2.3% (inactive)
CN(C)C1=C/C(=N/S(=O)(=O)c2ccccc2)c2ccccc2C1=O | 13.9% (inactive)
CCOc1cc(-c2noc(CCC(=O)Nc3cccnc3)n2)ccc1OC | -11.2% (inactive)
CN1C(=O)NC(=O)/C(=C/c2ccc(-c3ccc(Cl)cc3Cl)o2)C1=O | 66.9% (active)
COc1ccc(Cc2nnc(SCC(=O)N3CCN(c4ccccc4)CC3)o2)cc1 | -9.3% (inactive)
CCn1cc(C(C)NC(=O)COc2ccc(Cl)cc2C)c(C)n1 (stereo not drawn) | -4% (inactive)
CCCC(C)NS(=O)(=O)c1ccc(C)cc1 (stereo not drawn) | -0.1% (inactive)
c1ccc2c(-n3cnnn3)cccc2c1 | -8.8% (inactive)
CCOC(=O)c1sc2ncn(C(CC)C(=O)OC)c(=O)c2c1C (stereo not drawn) | -9.8% (inactive)
Cc1ccc(-c2csc3nnc(SCC(=O)Nc4nsc(-c5ccccc5)n4)n23)cc1 | -3.1% (inactive)
